The source of these data is PubChem BioAssay (NCI).

The nature of this test: NCI Yeast Anticancer Drug Screen. Data for the mec2-1 strain (AID 157). As to conditions: S. cerevisiae mec2-1 strain, active compounds read high. The procedure:
Growth inhibition of yeast strains with defined genetic alterations is measured as a screen for potential anti-cancer activity. Selected strains with alterations in DNA damage repair or cell cycle control were exposed to compounds and growth inhibition was measured relative to vehicle treated controls. The strain used in this assay is mec2-1

The mark [1] stands for this setting: at 5.0 µM (retest, dose inferred, filed as 0.5).
Setting [2] is: at 50.0 µM (retest, dose inferred, filed as 5.0).

About 79,000 compounds went through this panel and 15% of them were active in at least one assay; those are over-represented in the sample as a whole. Unmarked numbers belong to inactive results. Activity calls are given as the source filed them. Cut-off read from the data, not from the text of the source: active = growth inhibition above about 70%; inactive = the rest.

Consider `O=C(N=Nc1cc(Cl)ccc1Cl)NNc1cc(Cl)ccc1Cl`, for which the growth inhibition was -1% (at 1.2 µM); 0% (at 3.7 µM); 19% under setting [1]; 3% (at 11.0 µM); -1% (at 33.0 µM); 79% (active) under setting [2]. The growth inhibition is, setting by setting: (at 50.0 µM) 78.1% (active); (at 100.0 µM) 4%.

Consider `Cc1ccc(S(=O)(=O)NNC(=S)Nc2cccc3ccccc23)cc1`, for which the growth inhibition (at 1.2 µM) was 3%; the growth inhibition (at 3.7 µM) was 2%; the growth inhibition under setting [1] is -19%; the growth inhibition (at 11.0 µM) is 4%; the growth inhibition (at 33.0 µM) is 5%; the growth inhibition under setting [2] is 33%. Also, the growth inhibition (at 50.0 µM) is -14.4% and the growth inhibition (at 100.0 µM) was 4%.

For the molecule `CSc1nc(=S)[nH]c2c1c(C)nn2-c1ccccc1`, the growth inhibition reads like this: (at 1.2 µM) 3%; (at 3.7 µM) -6%; under setting [1], 16%; (at 11.0 µM) 1%; (at 33.0 µM) -1%; under setting [2], 97% (active). For the same molecule, the growth inhibition is, setting by setting: (at 50.0 µM) 45.8%; (at 100.0 µM) 3%.

In the case of `BrCC[P+](c1ccccc1)(c1ccccc1)c1ccccc1`, the growth inhibition is -74% (at 1.2 µM); -63% (at 3.7 µM); 16% under setting [1]; 14% (at 11.0 µM); 95% (active) (at 33.0 µM); 98% (active) under setting [2]. Moreover, the growth inhibition (at 50.0 µM) is 90.2% (active) and the growth inhibition (at 100.0 µM) was 97% (active).

Take `COC(=O)c1cc(-c2ccc(C)cc2)[nH]c(=O)c1C#N`: the growth inhibition (at 1.2 µM) is 0%; the growth inhibition (at 3.7 µM) is 0%; the growth inhibition under setting [1] was 11%; the growth inhibition (at 11.0 µM) is -2%; the growth inhibition (at 33.0 µM) was -1%; the growth inhibition under setting [2] was 24%. Besides, the growth inhibition is, setting by setting: (at 50.0 µM) 56.9%; (at 100.0 µM) 10%.
